# A number with no mark means an inactive call. Records with an inconclusive call do not appear. Where a call stands in place of a potency, no number is given. The source made the active and inactive calls. Unless noted, the call rests on the fitted dose curve; in most records, active means well fitted curve in the direction sought with a large enough effect; inconclusive means small, poorly fitted or top-dose-only effect, or another doubt; inactive means no such curve, though single readings can be large; an effect the other way counts as inactive or inconclusive. Numbered stars: 1 amine (or outer) side, 2 acyl side, 3 side chain; on linkers, the order of the positions; unused ones are H or OH. Bridge positions count the residues as written; N and C are the ends. Square brackets hold non-standard residues; d marks the D form. Peptide text beside a SMILES is read from it. I, II: the chains in the order shown. Actinocin(9to1) = Cc1c2oc3c(C)ccc(C(=O)[*:1])c3nc-2c(C(=O)[*:2])c(N)c1=O; NMeV = CN[C@H](C(=O)O)C(C)C; Sar = CNCC(=O)O
# What was measured:
# [1] = biological target: Glucocorticoid receptor (Homo sapiens) (UniProt P04150); experiment: GR-GFP Redistribution (AID 450;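 active means compounds whose dose series gives a full or clear partial fitted curve of increased nuclear translocation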; further: potency means the concentration at half of the fitted maximal effect); details: U2OS GR-GFP nuclear translocation, laser cytometry, 2 h
# [2] = biological target: Glucocorticoid receptor (Homo sapiens) (UniProt P04150); experiment: GR-EFC Redistribution (AID 451; calls by dose curve; further: potency means the concentration at half of the fitted maximal effect); details: CHO-K1 GR-EFC translocation, beta-gal luminescence, 2 h
# How it was run: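 Translocation of GR-ED fusion to nuclear EA restores b-gal, read by luminescence after 1 h room-temperature detection. Engineered CHO-K1 biosensor cells, 1,000/well, exposed 2 h at 37 C to titrations up to 46 uM final.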
# [3] = biological target: Mitogen-activated protein kinase 10 (Mus musculus) (UniProt Q61831); experiment: JNK3 AlphaScreen Assay (AID 530; active means well fitted curve in either direction with a large enough effect, not every such curve was filed as active;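 further: kinase came from lysate of stimulated human HepG2 cells; signal reports phosphorylation of biotinylated GST-cJun 1-79 at Ser73 with 10 µM ATP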); details: JNK3 lysate, c-Jun phosphorylation; series mostly up to 25.6 µM
# How it was run: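 Kinase buffer: 20 mM Tris-HCl pH 7.6, 10 mM MgCl2, 1 mM DTT, 0.1 mM Na3VO4, 0.01% Tween-20; ATP 10 uM. Substrate biotin-GST-cJun(1-79), enzyme from activated HepG2 lysates. Detection by Ser73 phospho-antibody AlphaScreen.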
# [4] = biological target: 3',5'-cyclic-AMP phosphodiesterase 4B (Homo sapiens) (UniProt Q07343); experiment: qHTS Assay for Inhibitors of PDE-IV (AID 607; active means well fitted activation curve with a large enough effect in the main read-out, with a control signal flat, not every such curve was filed as active); details: HEK293 ACTOne CNG channel cells, membrane potential fluorescence; series mostly up to 22.9 µM
# How it was run: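 Live HEK293 cells with a modified cyclic nucleotide-gated (CNG) channel report intracellular cAMP via membrane-potential dye fluorescence (ex 535/em 590 nm). Endogenous PDE-IV was targeted. Compounds were tested at up to 22.9 uM final; RO 20-1724 100 uM served as control.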
# [5] = Cell Viability - N2a (AID 540); details: N2a mouse neuroblastoma cell viability; activity change, negative = cytotoxicity: at 92.2 µM (top of the series); further: nearly all actives have a fitted effect of over 45% in size
# How it was run: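 N2a mouse neuroblastoma, 1500 cells/well, 5 hr settle; compound 40 hr, 37 °C; CellTiter-Glo 20 min RT; luminescence; Hill-fit AC50.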
# [6] = Cell Viability - NIH 3T3 (AID 541); details: NIH 3T3 cell viability, qHTS; activity change, negative = cytotoxicity: at 92.2 µM (top of the series); further: nearly all actives have a fitted effect of over 25% in size
# How it was run: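 qHTS format; 40 hr compound exposure, 37 °C; CellTiter-Glo luminescence (cellular ATP) read-out after 20 min at RT. Decrease in ATP = cytotoxicity; AC50 from standard Hill fit.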
# [7] = Cell Viability - HUV-EC-C (AID 542); details: HUV-EC-C endothelial cell viability, qHTS; series mostly up to 92.2 µM; further: nearly all actives have a fitted effect of over 35% in size
# How it was run: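 Luminescent ATP read-out (CellTiter-Glo, 20 min room temperature) after 40 hr compound treatment of HUV-EC-C cells at 37 °C. Concentration-response data fitted with the standard Hill equation to give AC50; tamoxifen and doxorubicin served as positive controls.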
# [8] = Cell Viability - H-4-II-E (AID 543); details: H-4-II-E rat hepatoma viability; series mostly up to 92.2 µM; further: nearly all actives have a fitted effect of over 35% in size; further: potency means the concentration at half of the fitted maximal effect
# How it was run: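 qHTS, rat hepatoma H-4-II-E, 1500 cells/well; 40 hr compound exposure, 37 °C; CellTiter-Glo ATP luminescence after 20 min RT; AC50 by standard Hill fit.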
# [9] = Cell Viability - SH-SY5Y (AID 544); details: SH-SY5Y neuroblastoma cell viability; viability change, negative = cytotoxic: at 92.2 µM (top of the series); further: nearly all actives have a fitted effect of over 55% in size; further: potency means the concentration at half of the fitted maximal effect
# How it was run: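 SH-SY5Y, 1500 cells/well, 5 hr pre-incubation 37 °C; cpd 40 hr 37 °C; CellTiter-Glo 20 min RT; luminescence (ATP) read. qHTS concentration-response, Hill fit → AC50. Tamoxifen, doxorubicin as positive controls.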
# [10] = Cell Viability - Mesenchymal (AID 546); details: mesenchymal cells viability, qHTS; activity change, negative = cytotoxicity: at 91.7 µM (top of the series);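 further: cells exposed to compound for 40 hours before reading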
# How it was run: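 CellTiter-Glo luminescence (intracellular ATP, 20 min room temperature) after 40 hr compound exposure at 37 °C of 1000 glomerulus-derived human kidney mesenchymal cells/well; AC50 values obtained by fitting qHTS concentration-response data to the Hill equation.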
# [11] = Cellular Toxicity (caspase-3) HepG2 (AID 654); details: HepG2 caspase-3 activation, luminescence; series mostly up to 92.2 µM;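 further: cells exposed to compound for 16 hours before reading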
# How it was run: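 Luminescent Caspase-Glo 3/7 readout after 16 hr compound exposure of human hepatocellular carcinoma HepG2 cells at 37 °C; qHTS concentration-response, normalized DMSO = 0%, 100 uM tamoxifen = 100%; AC50 by standard Hill equation.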
# [12] = Cellular Toxicity (caspase-3) Jurkat (AID 655); details: Jurkat caspase-3 activation, luminescence; series mostly up to 92.2 µM;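 further: cells exposed to compound for 16 h at 37 °C before reading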; further: potency means the concentration at half of the fitted maximal effect
# How it was run: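 qHTS in human Jurkat T-cell leukemia line: 16 hr compound treatment at 37 °C, caspase-3/7 activity measured by Caspase-Glo luminescence. AC50 derived from Hill equation.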
# [13] = Cellular Toxicity (caspase-3) HUV-EC-C (AID 656); details: HUV-EC-C cells, caspase-3 activation (apoptosis), vehicle = 0, 100 µM tamoxifen = 100%; series mostly up to 92.2 µM
# How it was run: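 Concentration-dependent caspase 3/7 induction was assessed in HUV-EC-C cells exposed for 16 hours. Data scaled between DMSO and tamoxifen (100 uM) controls.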
# [14] = Cellular Toxicity (caspase-3) SHSY5Y (AID 657); details: SH-SY5Y caspase-3 activation; series mostly up to 91.7 µM;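 further: cells exposed to compound for 16 hours at 37 °C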
# How it was run: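 Readout: caspase-cleaved peptide-aminoluciferin substrate driving luciferase light in SH-SY5Y neuroblastoma cells after 16 h treatment. Response normalized to DMSO and 10 uM staurosporine controls.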
# [15] = Cellular Toxicity (caspase-3) BJ (AID 658); details: BJ fibroblasts, luminescence, normalized: DMSO 0%, staurosporine 100%; series mostly up to 91.7 µM
# How it was run: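 Caspase-Glo 3/7 luminescence, read 1 hr after reagent at room temperature, in normal BJ fibroblasts exposed 16 hours at 37 °C. AC50 values from Hill-equation concentration-response, scaled between DMSO basal and 10 uM staurosporine as 100%.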
# [16] = Cellular Toxicity (caspase-3) MRC-5 (AID 659); details: MRC-5 cells, luminescence; Potency: caspase-3 activation; series mostly up to 91.7 µM
# How it was run: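 Luminescent Caspase-Glo 3/7 read-out (1 h, room temperature) after a 16 h, 37 °C compound exposure of MRC-5 lung fibroblasts at 1500 cells/well. Concentration-response AC50 from Hill equation; 0% DMSO, 100% 10 uM staurosporine.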
# [17] = Cellular Toxicity (caspase-3) Mesangial (AID 660); details: mesangial cells, normalized: DMSO 0%, 100 µM tamoxifen 100%; series mostly up to 91.7 µM;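 further: combined caspase 3 and 7 activity read by Caspase-Glo luminescence; cells exposed to compound for 16 h before the caspase read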
# How it was run: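 Luminescent Caspase-Glo 3/7 readout (aminoluciferin substrate cleavage, 20 min RT) after 16 h compound exposure at 37 °C of normal human mesangial cells. Signal increase normalized between DMSO basal and 100 uM tamoxifen; Hill-equation AC50.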
# [18] = Cellular Toxicity (caspase-3) SK-N-SH (AID 661); details: SK-N-SH caspase-3 activation, qHTS; series mostly up to 91.7 µM; further: potency means the concentration at half of the fitted maximal effect
# How it was run: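 Luminescent Caspase-Glo 3/7 read-out after 16 hr compound exposure of SK-N-SH neuroblastoma cells at 37 °C. Signal increase normalized to DMSO (basal) and 10 uM staurosporine (100%); AC50 from Hill equation fits of qHTS concentration-response data.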
# [19] = Cellular Toxicity (caspase-3) H-4-II-E (AID 663); details: H-4-II-E rat hepatoma; Potency: caspase-3 activation; series mostly up to 92.2 µM; further: potency means the concentration at half of the fitted maximal effect;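 on caspase-3 activation: cells exposed to compound for 16 hr before readout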
# How it was run: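 Caspase 3/7 activation measured by luminescent aminoluciferin substrate cleavage after 16 hr compound treatment of H-4-II-E cells in complete medium. Increase normalized between DMSO (basal) and 100 uM tamoxifen (100%); Hill-equation AC50 from concentration-response.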
# [20] = Cell Viability - Renal Proximal Tubule (AID 545); details: renal proximal tubule cells viability, primary cells of rat origin; activity change, negative = cytotoxicity: at 91.7 µM (top of the series); further: nearly all actives have a fitted effect of over 40% in size; further: potency means the concentration at half of the fitted maximal effect
# How it was run: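 In this qHTS format, normal rat kidney-derived proximal tubule cells in complete culture medium receive compound titrations, then sit 40 hours at 37 °C before luciferase-based ATP quantitation; potency is reported as AC50 from concentration-response curves.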
# Sequence of 3',5'-cyclic-AMP phosphodiesterase 4B (Homo sapiens) (Q07343 whole entry, looked up): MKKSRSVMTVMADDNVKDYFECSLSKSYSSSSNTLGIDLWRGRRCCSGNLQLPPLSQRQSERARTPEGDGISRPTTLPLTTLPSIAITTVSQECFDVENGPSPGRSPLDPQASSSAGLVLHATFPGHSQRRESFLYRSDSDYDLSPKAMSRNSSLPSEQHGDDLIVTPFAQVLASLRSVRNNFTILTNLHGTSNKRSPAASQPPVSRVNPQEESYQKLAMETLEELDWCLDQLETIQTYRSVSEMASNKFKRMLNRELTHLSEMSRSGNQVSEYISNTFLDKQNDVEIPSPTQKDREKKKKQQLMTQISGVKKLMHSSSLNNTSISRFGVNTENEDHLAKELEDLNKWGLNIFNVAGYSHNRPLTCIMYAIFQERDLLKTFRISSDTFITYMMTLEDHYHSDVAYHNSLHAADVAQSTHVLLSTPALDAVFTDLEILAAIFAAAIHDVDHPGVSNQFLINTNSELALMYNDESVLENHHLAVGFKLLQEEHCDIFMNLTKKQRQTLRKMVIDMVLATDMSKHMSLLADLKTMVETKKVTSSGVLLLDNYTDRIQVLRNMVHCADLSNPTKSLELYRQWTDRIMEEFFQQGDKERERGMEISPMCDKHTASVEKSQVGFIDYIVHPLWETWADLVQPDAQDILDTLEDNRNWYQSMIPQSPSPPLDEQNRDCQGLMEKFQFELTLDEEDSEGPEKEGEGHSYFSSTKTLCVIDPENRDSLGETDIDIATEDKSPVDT
# Sequence of Glucocorticoid receptor (Homo sapiens) (P04150 whole entry, looked up, the tested form may be a part): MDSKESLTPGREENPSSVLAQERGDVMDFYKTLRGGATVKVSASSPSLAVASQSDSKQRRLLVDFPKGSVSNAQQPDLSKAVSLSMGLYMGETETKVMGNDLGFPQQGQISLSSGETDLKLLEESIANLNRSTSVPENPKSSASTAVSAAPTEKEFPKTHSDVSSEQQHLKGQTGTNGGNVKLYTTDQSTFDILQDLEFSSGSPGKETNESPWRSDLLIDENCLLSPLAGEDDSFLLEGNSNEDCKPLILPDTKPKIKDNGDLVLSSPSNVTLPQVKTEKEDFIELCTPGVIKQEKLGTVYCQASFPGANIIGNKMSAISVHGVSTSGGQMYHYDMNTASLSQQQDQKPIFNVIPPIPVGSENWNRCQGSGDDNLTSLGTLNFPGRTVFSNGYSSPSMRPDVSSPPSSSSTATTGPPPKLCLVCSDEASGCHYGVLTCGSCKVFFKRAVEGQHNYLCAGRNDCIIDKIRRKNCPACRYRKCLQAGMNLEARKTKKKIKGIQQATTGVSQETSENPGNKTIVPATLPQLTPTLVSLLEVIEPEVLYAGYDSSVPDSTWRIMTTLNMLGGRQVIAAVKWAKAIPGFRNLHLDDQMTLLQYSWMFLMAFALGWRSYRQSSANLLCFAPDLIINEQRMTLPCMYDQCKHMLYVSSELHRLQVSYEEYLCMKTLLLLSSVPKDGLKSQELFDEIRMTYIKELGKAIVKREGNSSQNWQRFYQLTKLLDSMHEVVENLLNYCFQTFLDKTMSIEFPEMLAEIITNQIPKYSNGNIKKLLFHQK
compound,measurement,setting,value
CN(C(=O)CN(CCO)CC(=O)N(C)C(C)(C)Cc1ccccc1)C(C)(C)Cc1ccccc1,Potency,[1],> 20.6 µM
same,Potency,[2],> 20.6 µM
same,outcome,[3],inactive
same,outcome,[4],inactive
O=C1CCC(c2ccc(-n3ccnc3)cc2)=NN1,Potency,[1],> 46 µM
same,Potency,[2],> 46 µM
same,outcome,[3],inactive
same,outcome,[4],inactive
COC1=CC(=O)C[C@@H](C)[C@]12Oc1c(Cl)c(OC)cc(OC)c1C2=O,outcome,[3],inactive
same,Potency,[5],inactive
same,Potency,[6],inactive
same,Potency,[7],inactive
same,Potency,[8],25.1 µM (active)
same,Potency,[9],25.1 µM (active)
same,"activity change, negative = cytotoxicity",[10],-20.5%
same,Potency,[11],inactive
same,Potency,[12],inactive
same,outcome,[13],inactive
same,Potency,[14],inactive
same,outcome,[15],inactive
same,Potency,[16],inactive
same,outcome,[17],inactive
same,Potency,[18],inactive
same,Potency,[19],inactive
CCCn1c(=O)[nH]c(=O)c2[nH]cnc21,outcome,[3],inactive
same,outcome,[4],inactive
CC/C(=C(/CC)c1ccc(O)cc1)c1ccc(O)cc1,outcome,[3],inactive
same,"activity change, negative = cytotoxicity",[5],-83.5% (active)
same,Potency,[9],31.6 µM (active)
same,"activity change, negative = cytotoxicity",[10],-3%
same,Potency,[11],inactive
same,Potency,[12],inactive
same,outcome,[13],inactive
same,Potency,[14],inactive
same,outcome,[15],inactive
same,Potency,[16],inactive
same,outcome,[17],inactive
same,Potency,[18],inactive
same,Potency,[19],inactive
CC[N+](CC)(CCNC(=O)C(=O)NCC[N+](CC)(CC)Cc1ccccc1Cl)Cc1ccccc1Cl,outcome,[3],inactive
O=C(O)CCCCC(=O)O,outcome,[3],inactive
same,Potency,[5],inactive
same,Potency,[6],inactive
same,Potency,[7],inactive
same,Potency,[8],inactive
same,Potency,[9],inactive
same,"activity change, negative = cytotoxicity",[20],1.76%
same,"activity change, negative = cytotoxicity",[10],3.41%
same,Potency,[11],inactive
same,Potency,[12],inactive
same,outcome,[13],inactive
same,Potency,[14],inactive
same,outcome,[15],inactive
same,Potency,[16],inactive
same,outcome,[17],inactive
same,Potency,[18],inactive
same,Potency,[19],inactive
CCCCOc1ccc(OCCCN2CCOCC2)cc1,outcome,[3],inactive
same,outcome,[4],inactive
O=C1OC(c2ccc(O)cc2)(c2ccc(O)cc2)c2ccccc21,outcome,[3],inactive
same,Potency,[5],inactive
same,Potency,[6],inactive
same,Potency,[8],inactive
same,"activity change, negative = cytotoxicity",[10],-12.7%
same,Potency,[11],inactive
same,Potency,[12],inactive
same,outcome,[13],inactive
same,Potency,[14],inactive
same,outcome,[15],inactive
same,Potency,[16],inactive
same,outcome,[17],inactive
same,Potency,[18],inactive
same,Potency,[19],inactive
CCCCCCc1ccc(O)cc1O,outcome,[3],inactive
same,Potency,[7],inactive
same,Potency,[8],inactive
same,Potency,[9],inactive
same,"activity change, negative = cytotoxicity",[20],-9.26%
same,"activity change, negative = cytotoxicity",[10],-9.3%
same,Potency,[11],inactive
same,Potency,[12],inactive
same,outcome,[13],inactive
same,Potency,[14],inactive
same,outcome,[15],inactive
same,Potency,[16],inactive
same,outcome,[17],inactive
same,Potency,[18],inactive
same,Potency,[19],inactive
COc1c(C)c2c(c(O)c1C/C=C(\C)CCC(=O)O)C(=O)OC2,outcome,[3],inactive
same,outcome,[4],inactive
CC(O)(P(=O)(O)O)P(=O)(O)O,outcome,[3],inactive
same,outcome,[4],inactive
Cc1cccc(C)c1NC(=O)CN1CCN(CCCC(c2ccc(F)cc2)c2ccc(F)cc2)CC1,outcome,[3],inactive
CC(C)NC[C@@H](O)COc1cccc2ccccc12,outcome,[3],inactive
same,outcome,[4],inactive
"Cc1c2oc3c(C)ccc(C(=O)N[C@@H]4C(=O)N[C@H](C(C)C)C(=O)N5CCC[C@H]5C(=O)N(C)CC(=O)N(C)[C@@H](C(C)C)C(=O)O[C@@H]4C)c3nc-2c(C(=O)N[C@@H]2C(=O)N[C@H](C(C)C)C(=O)N3CCC[C@H]3C(=O)N(C)CC(=O)N(C)[C@@H](C(C)C)C(=O)O[C@@H]2C)c(N)c1=O (I: T[dV]P[Sar][NMeV] / II: T[dV]P[Sar][NMeV]; ester I:1-I:C, II:1-II:C; linker I:N-II:N via Actinocin(9to1))",outcome,[3],inactive
same,Potency,[7],inactive
same,Potency,[8],0.00398 µM (active)
same,Potency,[20],0.001 µM (active)
same,"activity change, negative = cytotoxicity",[10],-18.7%
same,Potency,[11],inactive
same,Potency,[12],0.00398 µM (active)
same,outcome,[13],inactive
same,outcome,[15],inactive
same,Potency,[16],inactive
same,outcome,[17],inactive
same,Potency,[18],0.0158 µM (active)
same,Potency,[19],0.126 µM (active)
C=CCc1ccc(O)c(OC)c1,outcome,[3],inactive
same,Potency,[5],inactive
same,Potency,[6],inactive
same,Potency,[7],inactive
same,Potency,[8],inactive
same,Potency,[9],inactive
same,"activity change, negative = cytotoxicity",[20],5.39%
same,"activity change, negative = cytotoxicity",[10],5.14%
same,Potency,[11],inactive
same,Potency,[12],inactive
same,outcome,[13],inactive
same,Potency,[14],inactive
same,outcome,[15],inactive
same,Potency,[16],inactive
same,outcome,[17],inactive
same,Potency,[18],inactive
same,Potency,[19],inactive
Cc1cc(N)c2cc(NC(=O)Nc3ccc4nc(C)cc(N)c4c3)ccc2n1,outcome,[3],inactive
same,outcome,[4],inactive
